Holding throughout (settings): mRNA level, 48 h; actives raise or lower the signal
Read-out in test [1]: MicroRNA 122 (MIR122), gene 406906
The test is described as follows: LTEA_HepaRG_MIR122: Life Technologies and Expression Analysis (LTEA) Assay for MicroRNA 122 (MIR122) using HepaRG (AID 2283516). Further: the transcript read is the microRNA miR-122. Summed up:
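HepaRG, 48 h exposure, 8-pt half-log from 100 uM, 0.5% DMSO; TaqMan qRT-PCR; bidirectional fit vs DMSO.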

Read-out in the next test: MYC, MYC (gene 4609)
Description: LTEA_HepaRG_MYC: Life Technologies and Expression Analysis (LTEA) Assay for MYC using HepaRG (AID 2283518). Summed up:
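Expression changes were scored by TaqMan qRT-PCR with ACTB, GAPDH and POLR2A normalization. Cultures in serum-free induction medium received duplicate 8-point concentration series, highest 100 uM, for 48 h; DMSO (0.5%) served as baseline.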

Read-out in test [2]: Paternally Expressed 10 (PEG10), PEG10 (gene 23089)
The test is described as follows: LTEA_HepaRG_PEG10: Life Technologies and Expression Analysis (LTEA) Assay for Paternally Expressed 10 (PEG10) using HepaRG (AID 2283520).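 On AC50: PEG10 transcript by qRT-PCR normalised to ACTB GAPDH and POLR2A.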 Summed up: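 Chemicals tested on HepaRG cells for 48 h, highest concentration 100 uM. PEG10 expression assessed by qRT-PCR relative to DMSO control.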

Read-out in test [3]: Nuclear factor NF-kappa-B p105 subunit (Homo sapiens) (UniProt P19838)
The test is described as follows: LTEA_HepaRG_NFKB1: Life Technologies and Expression Analysis (LTEA) Assay for Nuclear Factor Kappa B Subunit 1 (NFKB1) using HepaRG (AID 2283521). Summed up:
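Differentiated human HepaRG cells in serum-free induction medium with 0.5% DMSO were exposed for 48 h to eight half-log concentrations, top 100 uM, in duplicate. NFKB1 mRNA measured by Fluidigm TaqMan qRT-PCR, normalised to ACTB, GAPDH and POLR2A; bidirectional fit versus DMSO.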

Read-out in test [4]: Protein phosphatase 2A (PPP2R4), PTPA (gene 5524)
The test is described as follows: LTEA_HepaRG_PPP2R4: Life Technologies and Expression Analysis (LTEA) Assay for Protein phosphatase 2A (PPP2R4) using HepaRG (AID 2283522). Summed up: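 Gene-expression endpoint in HepaRG hepatic cells: 48 h treatment across eight half-log concentrations up to 100 uM in 0.5% DMSO. PPP2R4 mRNA by qRT-PCR, normalized to three endogenous control genes.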

Read-out in test [5]: Phosphatase and tensin (PTEN), PTEN (gene 5728)
The test is described as follows: LTEA_HepaRG_PTEN: Life Technologies and Expression Analysis (LTEA) Assay for Phosphatase and tensin (PTEN) using HepaRG (AID 2283523). An outline of the steps: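 Read-out is PTEN transcript level by multiplexed TaqMan qRT-PCR after 48 h chemical treatment of human HepaRG cultures in serum-free induction medium. Concentrations spanned 100 uM downward in half-log steps, 0.5% DMSO throughout; activity fitted in both directions against vehicle.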

Read-out in test [6]: solute carrier (SLC22A1), SLC22A1 (gene 6580)
Description: LTEA_HepaRG_SLC22A1: Life Technologies and Expression Analysis (LTEA) Assay for solute carrier (SLC22A1) using HepaRG (AID 2283524).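 On AC50: TaqMan qRT-PCR normalized to ACTB GAPDH and POLR2A housekeeping genes.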 An outline of the steps: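 HepaRG (human liver line), 48 h dosing in serum-free induction medium; 8 conc., half-log down from 100 uM, 0.5% DMSO vehicle, duplicates. Endpoint: SLC22A1 mRNA, qRT-PCR, housekeeping-normalized; gain/loss fit vs DMSO.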

Read-out in test [7]: Pyruvate Dehydrogenase Kinase 4 (PDK4), PDK4 (gene 5166)
Description: LTEA_HepaRG_PDK4: Life Technologies and Expression Analysis (LTEA) Assay for Pyruvate Dehydrogenase Kinase 4 (PDK4) using HepaRG (AID 2283525). An outline of the steps:
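In this multiplexed human HepaRG expression assay, cells are treated 48 h with test chemicals across an eight-point range starting at 100 uM. PDK4 mRNA changes, normalized to ACTB/GAPDH/POLR2A, are fitted in both directions relative to vehicle.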

Read-out in test [8]: matrix metalloproteinase-3 (MMP3), MMP3 (gene 4314)
Description: LTEA_HepaRG_MMP3: Life Technologies and Expression Analysis (LTEA) Assay for matrix metalloproteinase-3 (MMP3) using HepaRG (AID 2283519). Summed up: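 HepaRG, human; 48 h dosing, 8 conc. (max 100 uM, half-log), duplicate, 0.5% DMSO. Readout: MMP3 transcript by Fluidigm TaqMan qRT-PCR, ACTB/GAPDH/POLR2A-normalised. Gain or loss fitted vs DMSO.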

The AC50 is the midpoint of the concentration-response curve, whichever way the signal moves.

SMILES strings stand for the structures. Activity calls are given as the source filed them. How the source made its calls: active means hit-call score of the fitted dose curve at least 0.9, where 1 is the maximum; inactive means score below 0.9.

Sequence of Nuclear factor NF-kappa-B p105 subunit (Homo sapiens) (P19838 whole entry, looked up): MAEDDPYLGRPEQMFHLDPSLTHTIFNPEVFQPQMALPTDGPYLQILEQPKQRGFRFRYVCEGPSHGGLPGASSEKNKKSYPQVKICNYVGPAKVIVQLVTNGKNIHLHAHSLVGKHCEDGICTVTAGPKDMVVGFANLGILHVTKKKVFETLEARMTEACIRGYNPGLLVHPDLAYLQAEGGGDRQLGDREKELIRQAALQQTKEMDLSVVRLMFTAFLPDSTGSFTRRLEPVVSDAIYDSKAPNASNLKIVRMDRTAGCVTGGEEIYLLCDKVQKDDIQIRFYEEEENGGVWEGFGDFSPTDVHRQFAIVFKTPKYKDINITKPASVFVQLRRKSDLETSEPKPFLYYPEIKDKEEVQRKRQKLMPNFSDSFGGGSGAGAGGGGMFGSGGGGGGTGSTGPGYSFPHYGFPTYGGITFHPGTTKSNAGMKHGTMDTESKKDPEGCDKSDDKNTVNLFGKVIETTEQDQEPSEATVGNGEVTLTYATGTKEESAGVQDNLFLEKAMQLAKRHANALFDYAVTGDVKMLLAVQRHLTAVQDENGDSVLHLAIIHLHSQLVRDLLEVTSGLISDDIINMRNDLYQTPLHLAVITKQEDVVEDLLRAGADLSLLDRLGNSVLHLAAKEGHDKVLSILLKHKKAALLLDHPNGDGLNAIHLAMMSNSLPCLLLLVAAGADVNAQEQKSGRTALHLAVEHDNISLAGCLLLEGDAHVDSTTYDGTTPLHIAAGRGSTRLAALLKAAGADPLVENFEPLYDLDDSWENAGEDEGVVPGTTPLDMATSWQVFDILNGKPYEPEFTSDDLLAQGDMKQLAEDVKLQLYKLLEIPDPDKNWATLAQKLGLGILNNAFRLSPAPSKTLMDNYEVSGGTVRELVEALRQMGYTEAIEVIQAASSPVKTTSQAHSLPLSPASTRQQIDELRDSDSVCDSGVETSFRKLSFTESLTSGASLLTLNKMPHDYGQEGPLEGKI

For the compound `O=C(O)C(F)(F)C(F)(F)C(F)(F)C(F)(F)C(F)(F)C(F)(F)C(F)(F)C(F)(F)C(F)(F)F`, the AC50 in test [1] was 63.1 µM (active); in the test with MYC, MYC (gene 4609), 22.8 µM (active); in test [2] it was 12.1 µM (active); in test [4], 88.9 µM (active); in test [5], 82.2 µM (active); in test [6] it was 41.2 µM (active). For the same compound, the AC50 in test [7] was 25.7 µM (active). Moreover, in [3], the call was inactive.

`Cc1ccc(O)c(C)c1`: the outcome was “inactive” in test [1]; “inactive” with MYC, MYC (gene 4609); “inactive” in test [2]; “inactive” in [3]; “inactive” in test [4]; “inactive” in test [5]. In addition, the result in test [6] and in test [7] was inactive.

Take `Cc1cc(O)ccc1Cl`: the outcome in test [1] was “inactive”; in the test with MYC, MYC (gene 4609), “inactive”; in test [2] it was “inactive”; in test [3], “inactive”; in test [4], “inactive”; in test [5], “inactive”. For the same compound, the result in [6] and in test [7] was inactive.

Regarding `O=C(NC(=O)c1cc(F)c(F)cc1Cl)Nc1cc(F)ccc1N1CCC(C(=O)O)CC1`, the outcome in [1] is “inactive”; in the test with MYC, MYC (gene 4609), “inactive”; in test [4], “inactive”; in test [5] it was “inactive”; in test [6], “inactive”; in [7] it was “inactive”. For the same compound, in test [2], the concentration at half-maximal activity (AC50) is 25 µM (active).

In the case of `Oc1c(Cl)c(Cl)c(Cl)c(Cl)c1Cl`, the AC50 in [1] was 3.65 µM (active); in the test with MYC, MYC (gene 4609) it was 16.1 µM (active); in test [2] it was 2.11 µM (active); in [4], 2.22 µM (active); in test [5], 6.88 µM (active); in test [6] it was 3.31 µM (active). For the same compound, the compound was called inactive in test [7].

Regarding `CCCCCCCCOC(=O)c1ccccc1C(=O)OCCCCCCCC`, the outcome was “inactive” in test [1]; “inactive” in the test with MYC, MYC (gene 4609); “inactive” in test [2]; “inactive” in test [3]; “inactive” in [4]; “inactive” in test [5]. The outcome in test [6] and in test [7] was inactive.

For the compound `CC1=C2C[C@H]3[C@@H](CC=C4C[C@@H](O)CC[C@@]43C)[C@@H]2CC[C@]12O[C@@H]1C[C@H](C)CN[C@H]1[C@H]2C`, the outcome in test [1] is “inactive”; in the test with MYC, MYC (gene 4609) it was “inactive”; in test [2], “inactive”; in [4], “inactive”; in test [5], “inactive”; in test [6], “inactive”. The compound was classed as inactive in test [7].

Regarding `CC(C)C(=O)OCC(C)(C)C(OC(=O)C(C)C)C(C)C` (stereo not given), the outcome in test [1] was “inactive”; with MYC, MYC (gene 4609), “inactive”; in test [2] it was “inactive”; in test [3], “inactive”; in test [4], “inactive”; in test [5] it was “inactive”. The outcome in [6] and in [7] was inactive.

For the compound `CCCCCCCCCc1ccc(O)cc1`, the outcome in test [1] is “inactive”; with MYC, MYC (gene 4609) it was “inactive”; in [2], “inactive”; in test [3] it was “inactive”; in [4] it was “inactive”; in test [5], “inactive”. Also, the compound was classed as inactive in test [6]. In addition, the AC50 in test [7] is 63.2 µM (active).

In the case of `O=S(=O)(O)C(F)(F)C(F)(F)C(F)(F)C(F)(F)C(F)(F)C(F)(F)F`, the outcome in test [1] is “inactive”; with MYC, MYC (gene 4609), “inactive”; in test [2], “inactive”; in test [3], “inactive”; in test [4], “inactive”; in test [6] it was “inactive”. The AC50 is 10.3 µM (active) in test [5] and 35.2 µM (active) in [7].

On to `CC(c1ccc(O)cc1)(c1ccc(O)cc1)c1ccc(O)cc1`, for which the AC50 is 77.9 µM (active) in test [1]; 94.2 µM (active) in the test with MYC, MYC (gene 4609); 69.7 µM (active) in test [4]; 74.3 µM (active) in [5]; 41.4 µM (active) in test [6]; 70.9 µM (active) in [7]. The compound was called inactive in test [8] and in [3].

For `CCCN(CCC)N=O`, the outcome in test [1] was “inactive”; in the test with MYC, MYC (gene 4609), “inactive”; in test [2], “inactive”; in [3] it was “inactive”; in test [4] it was “inactive”; in test [5], “inactive”. Moreover, the compound was called inactive in test [6] and in [7].

In the case of `Clc1ccc(C(Cl)(Cl)Cl)cc1`, the outcome in test [1] was “inactive”; with MYC, MYC (gene 4609) it was “inactive”; in [8], “inactive”; in test [2], “inactive”; in test [4] it was “inactive”; in [5], “inactive”. Also, the call in [6] and in [7] was inactive.

As to `Nc1ccc(-c2ccc(N)cc2)cc1`, the outcome in [1] was “inactive”; with MYC, MYC (gene 4609), “inactive”; in test [4], “inactive”; in test [5] it was “inactive”; in test [6], “inactive”; in test [7], “inactive”. The AC50 in [2] is 2.2 µM (active).

Consider `C=CC(N)=O`, for which the outcome was “inactive” in [1]; “inactive” with MYC, MYC (gene 4609); “inactive” in test [2]; “inactive” in test [3]; “inactive” in test [4]; “inactive” in test [5]. Moreover, the compound was classed as inactive in [6] and in test [7].

For `COc1ccc(O)c(C(C)(C)C)c1`, the outcome was “inactive” in test [1]; “inactive” with MYC, MYC (gene 4609); “inactive” in test [2]; “inactive” in test [4]; “inactive” in [5]; “inactive” in test [7].

In the case of `COS(=O)(=O)OC`, the outcome is “inactive” in test [1]; “inactive” with MYC, MYC (gene 4609); “inactive” in [2]; “inactive” in test [3]; “inactive” in test [4]; “inactive” in test [5]. The compound was classed as inactive in [6] and in [7].

(Values after PubChem BioAssay (EPA / NIEHS).)
